The list is not random: actives were taken first. Their share in the collection is about 4.6%.
D1 potentiator: Potentiators of Human D1 Dopamine Receptor: qHTS; D(1A) dopamine receptor (Homo sapiens), P21728; HEK293 TREx D1 cells, calcium flux, dopamine EC20 potentiation; potentiation, % at 10 µM; hit rate 0.036% among 360,000; AID 504651, 2011; in the data active means potentiation above about 30%; further: 0% is about no effect
Target sequence (P21728 whole entry, looked up): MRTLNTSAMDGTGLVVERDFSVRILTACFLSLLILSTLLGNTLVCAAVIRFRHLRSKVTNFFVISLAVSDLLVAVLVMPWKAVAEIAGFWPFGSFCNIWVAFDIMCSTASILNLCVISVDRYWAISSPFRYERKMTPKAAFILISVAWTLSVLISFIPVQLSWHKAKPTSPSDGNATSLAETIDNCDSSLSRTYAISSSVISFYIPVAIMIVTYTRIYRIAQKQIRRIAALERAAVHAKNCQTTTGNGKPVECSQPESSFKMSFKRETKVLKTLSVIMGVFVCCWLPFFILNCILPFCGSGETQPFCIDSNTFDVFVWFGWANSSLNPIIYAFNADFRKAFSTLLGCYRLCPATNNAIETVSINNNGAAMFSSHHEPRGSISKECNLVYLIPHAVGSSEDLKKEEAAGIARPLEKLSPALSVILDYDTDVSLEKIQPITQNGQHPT
D1 antagonist: Antagonist of Human D 1 Dopamine Receptor: qHTS; D(1A) dopamine receptor (Homo sapiens), P21728; HEK293 TREx D1 cells, calcium flux, dopamine EC80; hits give low values; activity change, negative = inhibition, % at 10 µM; hit rate 3.2% among 360,000; in the data active means activity change below about -30%; further: on the % scale 0 is the no-effect control and ±100 the full control effect
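HEK293 T-REx cells expressing inducible, force-coupled D1 receptor; no-wash Ca dye, 30–90 min RT. Cmpd → 180 s read at 1 Hz → EC80 DA → 180 s read.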
D1 agonist: Allosteric Agonists of the Human D1 Dopamine Receptor: qHTS. HEK293 T-REx D1 cells, calcium flux, agonist mode. activation, % at 2 µM. hit rate 1% among 360,000; further: 0% is about no effect
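Inducible HEK293 T-REx D1 cells, force-coupled to calcium signalling, were plated at 4000 cells/well with tetracycline and held overnight at 30 C. After no-wash calcium dye loading, compound-evoked calcium rise over 180 s flagged agonists.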
TRHR enhancer: qHTS for Small Molecule Agonists and Allosteric Enhancers of Human TRH Receptor: Primary Screen for Enhancers; Thyrotropin-releasing hormone receptor (Homo sapiens), P34981; hit rate 0.66% among 360,000; enhancement, % at 2 µM; TRHR cells, fluo-8 calcium fluorescence, EC20 TRH enhancement; AID 493056, 2011; in the data active means enhancement above about 30%; further: 0% is about no effect
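TRHR-expressing cells loaded with fluo-8 calcium dye were read kinetically (ex 480/em 530) during compound addition, then stimulated with an EC20 of TRH (10 nM final). Enhancement of the Gq-mediated intracellular calcium response was scored.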
TRHR agonist: qHTS for Small Molecule Agonists and Allosteric Enhancers of Human TRH Receptor: Primary Screen for Agonists. hit rate 0.18% among 360,000. activation, % at 2 µM. TRHR cells, calcium flux fluo-8, FDSS agonist mode. AID 493084, 2011; further: 0% is about no effect
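Fluo-8-loaded TRHR cells; 10 s baseline, compound added, kinetic Ca2+ fluorescence read 1/s, agonist mode.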
* hit, by the source's call. Unless noted, no stated cut-off is given here; in the data, active means activation above about 30%; inactive means the rest.

SMILES | D1 potentiator | D1 antagonist | D1 agonist | TRHR enhancer | TRHR agonist
O=C(Nc1ccc(N=Nc2ccccc2)c(NC(=O)C2CCCO2)c1)C1CCCO1 (configuration not stated) | -6 | 3 | -1 | 1 | 0
COc1cccc(NC(=O)CN(C)C(=O)c2cccc(S(=O)(=O)N3CCN(c4ccc(F)cc4)CC3)c2)c1 | -12 | -34* | 7 | 3 | 0
CCOC(=O)c1cccc(NC(=O)C2CCN(c3nnc(C)c4c(C)n(-c5ccccc5)nc34)CC2)c1 | -2 | 1 | 2 | 3 | 0
Cc1cc(CN2CCCCC2C(=O)Nc2ccc(Oc3cccnc3)cc2)oc1C (configuration not stated) | -6 | -33* | 3 | 5 | 0
COc1ccc(Cn2ccc3nc(C)c(C(=O)Nc4cc(OC)c(OC)c(OC)c4)cc3c2=O)cc1 | -7 | -7 | 2 | 19 | -1

Bioassay records: PubChem, National Center for Advancing Translational Sciences (NCATS)
